# “And” between values parts separate entries of the source, which are not always exact repeats. Equal values may be shown once. The whole screen tested about 340,000 compounds, of which about 6,200 (1.8%) were called active. Roughly 10% stayed inconclusive and do not appear here. Calls come from the whole dose curve; as a rule, active = well fitted activation curve with a large enough effect; inconclusive = small, poorly fitted or top-dose-only effect; inactive = no such curve, though single readings can be large or run the other way. Many of the other results were omitted from the sample, so actives are more common in it than they were. Where a structure was tested more than once in an assay, its records may differ in their call.
# Experiment: A quantitative high throughput screen for small molecules that induce DNA re-replication in SW480 colon adenocarcinoma cells. For re-replication activation: % of control where 0% means no effect. Note: nearly all actives have a fitted effect of over 55% in size.
# Settings: Hoechst DNA content imaging, 48 h; series mostly up to 46.1 µM; re-replication activation: at the top concentration
# Method in brief: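 SW480 cells exposed to compounds for 48 hr at 37 C, 5% CO2, then Hoechst-stained 40 min. Nuclear DNA content imaged by fluorescence scanning (405 nm excitation, 500-530 nm emission); re-replication scored as increased high-intensity nuclei.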
# Potency is the fitted concentration of half-maximal effect.
Compound,Potency,re-replication activation
COC(=O)c1ccc(N2CCOCC2)c(NC(=O)c2ccc3c(c2)OCCO3)c1,,2.41% (inactive)
O=C1c2cccc3cc(Br)cc(c23)C(=O)N1Nc1ccccc1,,-1.37% [at 9.22 µM] (inactive)
C[C@]12c3[nH]c4ccc(Cl)cc4c3CCN1C(=O)[C@@H](CC(=O)NCCCn1ccnc1)C[C@@H]2C(=O)N1CCOCC1,,59.9% (inactive)
COc1cc(/C=C(\C#N)c2nc3ccccc3[nH]2)ccc1O,,-6.88% (inactive)
COc1ccccc1CNC(=O)c1ccc(Cl)c(S(=O)(=O)N2CCCC2)c1,,-7.01% (inactive)
COC1C(CO)OC(n2cnc3c(=S)nc(N)[nH]c32)C1O (stereo not drawn),,-3.09% (inactive)
c1ccc(-n2nnnc2N2CCOCC2)cc1,,-0.759% (inactive)
COc1ccc(OC)c2[nH]c(=O)c(CCNC(=O)C(C)(C)C)cc12,,-5.04% (inactive)
COc1ccc(/C=C2\N=C3CCCN3C2=O)cc1,,-18.8% (inactive)
O=C1NCC(=O)N(Cc2ccccc2)/C1=C/c1ccccc1,,24.2% (inactive)
Cc1cc(C)nc(N/N=C/c2c(CO)cnc(C)c2O)n1,11.6 µM (active),
N#Cc1cc([N+](=O)[O-])ccc1NC(=O)COC(=O)c1cnccn1,,-0.55% (inactive)
Clc1ccc(CN2CCN(/N=C/c3cccnc3)CC2)cc1,,-3.04% (inactive)
Cc1cc(OCCCC(=O)Nc2cc(S(=O)(=O)N3CCOCC3)ccc2N2CCOCC2)ccc1Cl,,-0.175% (inactive)
COc1cccc(NC(=O)CSc2nnc(C3CCCCC3)n2N)c1,,-7.72% (inactive)
Cc1cn(COC/C=C/c2ccccc2)c(=O)[nH]c1=O,,-0.895% (inactive)
N#CCc1c[nH]c2ccc([N+](=O)[O-])cc12,,-4.91% (inactive)
O=C(O)C1C2C=CC(O2)C1C(=O)Nc1ccccn1 (stereo not drawn),,1.43% (inactive)
Cc1ccc(OCCNC(=O)c2cccc(S(=O)(=O)N3CCN(Cc4ccccc4)CC3)c2)cc1,,11.6% (inactive)
N#Cc1c(N)n(CCOC(=O)c2ccc(Cl)cc2)c2nc3ccccc3nc12,20.6 µM (active),
COc1ccc(-c2cc(C(F)(F)F)nc(S(C)(=O)=O)n2)cc1OC,4.11 µM (active),
O=C(NC1=CC(=O)c2ccccc2C1=O)c1ccccc1,5.8 µM (active),
CCOC(=O)c1cc2c(=O)n3ccccc3nc2n(CC(C)C)c1=NC(=O)c1c(-c2c(F)cccc2Cl)noc1C,13 µM (active),
CN(C)C(=O)CCc1ccc2c3c([nH]c2c1)[C@]1(C)[C@@H](C(=O)N2CCCCC2)C[C@H](CC(=O)NCCC2=CCCCC2)C(=O)N1CC3,,1.36% (inactive)
O=C1C=C(c2ccc(Cl)cc2)C(=O)N1Nc1ccccc1,6.51 µM (active),

Compound,Potency,re-replication activation
CCNC(=O)c1ccc(OCC(=O)Nc2ccc(F)cc2)c(OC)c1,,-4.04% (inactive)
C/C(=N\Nc1cccc(C(=O)O)c1)c1ccc2c(c1)Nc1ccccc1S2,8.2 µM (active),
CC(=O)Nc1ccc(Nc2cc(C)nc(Nc3ccc(NC(C)=O)cc3)n2)cc1,,9.33% (inactive)
C(#CCN1CCOCC1)CCCN1CCOCC1,,5.31% (inactive)
CCCCN1CC(COCc2ccccc2)OCCS1(=O)=O (stereo not drawn),,1.34% (inactive)
COc1cccc(/C=N/NC(=O)CNC(=O)c2ccc(S(=O)(=O)N3CCOCC3)cc2)c1OC,,-15% (inactive)
CC(=O)Nc1ccc(NC(=O)C(C)OC(=O)c2ccccc2C(=O)c2ccc(Cl)c([N+](=O)[O-])c2)cc1 (stereo not drawn),16.4 µM (active),
Cc1ccn(CC(=O)N2N=C(C(F)F)CC2(O)C(F)F)n1 (stereo not drawn),0.517 µM (active),
CC1CCCCC1NC(=O)Cn1cnc2c1c(=O)n(C)c(=O)n2C (stereo not drawn),,14.6% (inactive)
CNC[C@H]1Oc2c(NC(=O)C3CCCCC3)cccc2C(=O)N([C@H](C)CO)C[C@@H]1C,,4.46% [at 9.22 µM] (inactive)
Cc1cccc(C)c1NC(=O)CSc1ccc([N+](=O)[O-])cn1,,-14.5% (inactive)
COC(=O)c1ccccc1NC(=O)Cc1ccccc1OC,,4.59% (inactive)
CCCOc1ccccc1C1CC(=O)Nc2cc3c(cc21)OCO3 (stereo not drawn),3.66 µM (active),
Cc1noc(C)c1S(=O)(=O)N(C)C[C@H]1Oc2c(NC(=O)Nc3ccc4c(c3)OCO4)cccc2C(=O)N([C@H](C)CO)C[C@@H]1C,,12.8% (inactive)
CCN(C(=O)CSc1cccc[n+]1[O-])c1ccccc1,,-4.57% (inactive)
Cc1cc(Oc2ccc(Cl)cc2)nc(SCC(=O)c2ccccc2)n1,,12.8% (inactive)
CCN(c1ccccc1)S(=O)(=O)c1ccc(C(=O)Nc2nccs2)cc1,,0.483% (inactive)
COc1ccc(C(=O)Nc2ccc(C3(C#N)CCCC3)cc2)cc1OC,,10.6% (inactive)
O=C(Oc1ccc(Br)cc1)c1cccnc1,,-2.56% (inactive)
CC(C)(C)OC(=O)c1c(N)n(CCCN2CCCC2=O)c2nc3ccccc3nc12,,-6.4% (inactive)
CCOc1ccc(-n2c(SCC(=O)Nc3cc(C(=O)O)ccc3Cl)nc3ccccc3c2=O)cc1,,-13.2% (inactive)
CC(C)(C)OC(=O)C[C@@H]1C/C=C\C[C@@H](CC(=O)N(CCO)Cc2ccccc2)C(=O)N[C@H](Cc2ccccc2)COC1=O,,-1.83% (inactive)
CN1OC(COC(=O)c2ccc(Cl)cc2)CC1c1ccccc1 (stereo not drawn),,-2.4% (inactive)
Cc1ccc(NC(=O)c2cc3ccccc3o2)cc1,,5.51% (inactive)
Cc1sc2nc(SCCO)n(-c3ccccc3)c(=O)c2c1C,,-5.37% (inactive)

Compound,Potency,re-replication activation
COC(=O)C1=C(C)N(c2ccc(Br)cc2)C(=O)/C1=C\c1ccco1,,-1.99% (inactive)
CCOC(=O)N(Cc1ccccc1)C1CC1,,0.406% (inactive)
O=C(C(Cl)Cl)N1CCN(c2ccccn2)CC1,,2.41% (inactive)
Cc1nnc(N/N=C/c2ccccn2)[nH]c1=O,1.3 µM (active),
Cc1nnc(Sc2nc3c(c(=O)[nH]c(=O)n3C)n2Cc2ccccc2)s1,,-6.16% (inactive)
Cc1cc(C)nc(N/N=C/c2ccncc2)n1,,-5.1% (inactive)
Cc1ccc(S(=O)(=O)N2CCN(C(=O)COC(=O)CNC(=O)c3ccc(C(C)(C)C)cc3)CC2)c(C)c1,,9.49% (inactive)
COc1ccc(NC(=O)CSc2nc3ccccc3c(=O)n2C)cc1,,-4.2% (inactive)
O=C(COC(=O)c1ccc([N+](=O)[O-])o1)NC12CC3CC(CC(C3)C1)C2,,4.47% (inactive)
CCN(CC)S(=O)(=O)c1ccc(N2CCOCC2)c(NC(=O)c2ccc(=O)n(C)n2)c1,,-15.4% (inactive)
Cc1ccc(NC(=O)c2c(NC(=O)CCC(=O)O)sc3c2CCCCC3)cc1,,-11.6% (inactive)
O=C1/C(=C\c2ccc(O)cc2)CCC1CNc1ccc(Cl)cc1 (stereo not drawn),16.4 µM (active),
Cc1ccc(-n2c(=O)c(C#N)cc3c(=O)n4ccccc4nc32)cc1C,,12.5% (inactive)
Cc1ccc(C(=O)Nc2ccccc2-c2ccccc2)cc1S(=O)(=O)Nc1ccccc1,,-9.69% (inactive)
O=C(CSc1cccc[n+]1[O-])c1ccc(-c2ccccc2)cc1,2.82 µM (active),
Cc1nc2ccccc2c(C(=O)O)c1-c1ccccn1,,-10.2% (inactive)
O=C1C(=O)N(c2ccccc2)C(c2ccccc2)C1c1ccccc1 (stereo not drawn),,0.98% (inactive)
COCC(C)n1c(SCc2ccc(C(=O)OC)o2)nc2ccccc2c1=O (stereo not drawn),18.4 µM (active),
COC(=O)CSC1=C(C#N)C(c2ccccc2OC)C(C(=O)OC)C(=O)N1 (stereo not drawn),,0.322% [at 9.22 µM] (inactive)
O=S(=O)(Cc1ccc(Cl)cc1Cl)c1ccc(Cl)cc1,1.3 µM (active),
c1ccc2cc3c(NCCN4CCOCC4)ccnc3cc2c1,10.3 µM (active),
Cc1cc(C)c(C#N)c(N2CCC(C(N)=O)CC2)n1,,-2.1% (inactive)
COC(=O)Cc1csc(/N=C/c2c(O)n(-c3cccc(C(F)(F)F)c3)c(=O)c3ccccc23)n1,inactive and 11.6 µM (active),
Cc1cc(C)n(-c2ccc(C(=O)O)cc2[N+](=O)[O-])n1,,-17% (inactive)
CC(C)c1cc(N=O)cc(C(C)C)c1O,,7.87% (inactive)

Compound,Potency,re-replication activation
O=[N+]([O-])c1cccc2ncccc12,,-2.67% (inactive)
CCOC(=O)c1c(C)[nH]c(C)c1S(=O)(=O)N(C)CC(=O)Nc1ccccc1C,,-3.39% (inactive)
COc1ccc([N+](=O)[O-])cc1NC(=O)COC(=O)/C=C/c1ccco1,,2.98% (inactive)
CCN(CC)S(=O)(=O)c1ccc(N2CCCC2)c(NC(=O)c2ccc([N+](=O)[O-])o2)c1,13 µM (active),
Cc1cc(C(=O)N/N=C/c2cc([N+](=O)[O-])cc(C)c2O)n[nH]1,,14.2% (inactive)
Cc1cc(C)nc(Nc2n[nH]c(-c3ccccc3N)n2)n1,29.1 µM (active),
COc1cc(Cl)c(C)cc1NC(=O)CSc1nnc(CN2CCCC2)o1,,0% (inactive)
CCc1c(Nc2ccccc2C)nc(N)[nH]c1=O,,-0.657% (inactive)
S=C(NCC1COc2ccccc2O1)Nc1ccc(Br)cc1 (stereo not drawn),,-8.77% (inactive)
C=CCSc1nc(Cc2ccc(Cl)cc2)nc2ccccc12,,0.994% (inactive)
CCCOc1ccc(C(=O)CCC(=O)OC(C)C(=O)Nc2ccc(NC(C)=O)cc2)cc1 (stereo not drawn),,-6.44% (inactive)
O=C(NCCN1CCOCC1)c1ccc2c(c1)N(Cc1ccc(Cl)cc1)CCS2,,-2.43% (inactive)
CN(CCc1ccccc1)C(=O)c1cccc(NC(=O)Cc2cccc(NC(=O)C3CCCN(C(=O)CCc4ccccc4)C3)c2)c1 (stereo not drawn),,0.811% (inactive)
COc1cccc(NC(=O)c2ccc(Cn3cc([N+](=O)[O-])cn3)o2)c1,,0.872% (inactive)
C/C=C/c1ccc(OCC(=O)NNC(=O)CN(C)S(=O)(=O)c2ccc(C)cc2)c(OC)c1,,-2.13% (inactive)
COc1cccc(NC(=O)C2c3cc(OC)c(OC)cc3C(=O)N(C)C2c2cccnc2)c1 (stereo not drawn),,2.23% (inactive)
Cn1c(CC(=O)NNC(=O)c2ccccc2F)nc2ccccc21,,9.79% (inactive)
O=[N+]([O-])c1ccc(Sc2n[nH]c(-c3ccco3)n2)nc1,,-5.13% (inactive)
COc1ccc(NC(=S)NC2CCS(=O)(=O)C2)cc1 (stereo not drawn),,-4.58% (inactive)
COc1cccc(NC(=O)COC(=O)c2ccc3ccccc3n2)c1,,1.57% (inactive)
Cc1csc(=O)n1CC(=O)Nc1ccc(S(C)(=O)=O)cc1,,-2.89% (inactive)
O=C(CC1Sc2ccccc2NC1=O)NNc1ccc(Cl)c(Cl)c1 (stereo not drawn),,26.7% (inactive)
Cc1ccc(NC(=O)C(C)OC(=O)C2CC3CCCC(C2)C3=O)cc1S(=O)(=O)N1CCOCC1 (stereo not drawn),,-2.34% (inactive)

# Source: PubChem BioAssay AID624297 (National Center for Advancing Translational Sciences (NCATS), 2012)
